This is one part of a sample in which hits are shown more often than they occur.
KDM5B inh = blocks human KDM5B histone demethylase activity. Q9UGL1. KDM5B demethylase, FDH-coupled NADH fluorescence (FDH is formaldehyde dehydrogenase). Potency, µM (doses to about 57.7 µM), hits mostly inhibitors. actives 2.6% (n = 220,000). AID 1347165; active = well fitted inhibition curve with a large enough effect; note: 0% is about no effect; nearly all actives have a fitted effect of over 70% in size
Target sequence (Q9UGL1 whole entry, looked up): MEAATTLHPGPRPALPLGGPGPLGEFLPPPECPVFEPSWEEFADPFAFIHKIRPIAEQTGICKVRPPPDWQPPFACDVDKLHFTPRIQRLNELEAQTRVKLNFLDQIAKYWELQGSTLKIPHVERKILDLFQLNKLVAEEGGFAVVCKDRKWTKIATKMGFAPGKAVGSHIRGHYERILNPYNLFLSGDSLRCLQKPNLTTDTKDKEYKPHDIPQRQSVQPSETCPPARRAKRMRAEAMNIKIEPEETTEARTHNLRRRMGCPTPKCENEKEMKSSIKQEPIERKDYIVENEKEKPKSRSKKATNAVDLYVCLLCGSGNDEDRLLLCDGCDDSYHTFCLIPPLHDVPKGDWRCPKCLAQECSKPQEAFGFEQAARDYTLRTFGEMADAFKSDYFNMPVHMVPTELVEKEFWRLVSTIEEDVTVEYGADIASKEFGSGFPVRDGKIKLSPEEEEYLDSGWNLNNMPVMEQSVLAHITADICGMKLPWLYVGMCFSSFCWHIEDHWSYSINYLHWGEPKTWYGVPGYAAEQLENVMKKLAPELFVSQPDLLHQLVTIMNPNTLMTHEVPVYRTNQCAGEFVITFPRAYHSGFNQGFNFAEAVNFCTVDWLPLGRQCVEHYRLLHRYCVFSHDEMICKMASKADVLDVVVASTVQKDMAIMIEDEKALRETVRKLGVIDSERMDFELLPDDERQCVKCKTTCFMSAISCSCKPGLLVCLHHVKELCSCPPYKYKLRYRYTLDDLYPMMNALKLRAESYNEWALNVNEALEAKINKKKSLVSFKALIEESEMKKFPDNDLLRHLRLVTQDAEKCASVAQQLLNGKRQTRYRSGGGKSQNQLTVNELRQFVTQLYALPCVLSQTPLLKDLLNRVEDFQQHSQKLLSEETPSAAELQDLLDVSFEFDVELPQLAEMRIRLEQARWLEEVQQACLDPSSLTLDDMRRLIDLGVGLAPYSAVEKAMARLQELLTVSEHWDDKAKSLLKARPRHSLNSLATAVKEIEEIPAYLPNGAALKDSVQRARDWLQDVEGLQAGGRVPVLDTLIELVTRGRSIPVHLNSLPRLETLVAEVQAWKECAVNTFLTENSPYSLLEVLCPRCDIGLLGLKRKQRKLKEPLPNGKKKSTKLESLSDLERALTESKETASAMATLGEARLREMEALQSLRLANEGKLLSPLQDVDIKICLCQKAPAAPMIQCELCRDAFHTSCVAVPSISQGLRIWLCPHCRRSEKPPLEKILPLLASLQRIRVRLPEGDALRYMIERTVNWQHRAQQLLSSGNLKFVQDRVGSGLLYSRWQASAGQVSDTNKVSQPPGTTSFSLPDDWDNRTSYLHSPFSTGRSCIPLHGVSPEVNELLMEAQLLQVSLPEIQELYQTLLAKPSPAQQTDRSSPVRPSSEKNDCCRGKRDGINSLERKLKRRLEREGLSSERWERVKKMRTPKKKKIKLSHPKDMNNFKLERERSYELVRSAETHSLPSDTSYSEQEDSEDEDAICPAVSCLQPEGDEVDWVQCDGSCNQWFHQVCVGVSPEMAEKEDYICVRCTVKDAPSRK
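KDM5BΔAP (200 nM final) in 50 mM HEPES pH 7.5, 0.01% Tween-20 was preincubated 10 min at RT with compound over a concentration range. Substrate mix (H3K4me3 12.5 µM, α-KG 25 µM, Fe²⁺, ascorbate, NAD⁺, FDH) was added, and NADH fluorescence change over 30 min gave dose-response curves.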
The depositor's hits bear a star. Potency is the fitted concentration of half-maximal effect.

CCCN(C)c1ccc(/C=N/NC(=S)Nc2cccc(CC)c2)cc1 was read as KDM5B inh inactive.
CCOc1cc2nc(-c3ccc(OC)c(OC)c3)nc(N3CCC(C(N)=O)CC3)c2cc1OC was read as KDM5B inh inactive.
COc1ccc(-c2ccc3nc(-c4ccc(Cl)cc4)oc3c2)c(OC)c1OC was read as KDM5B inh inactive.
`COCc1ccc2c(c1)c(OC(C)(C)C(=O)NC1CC1)nn2Cc1ccccc1` gave KDM5B inh 35.5µM*.
For CN(C)CC1(O)CCC2(CCN(C(=O)c3nccc4ccccc34)CC2)CC1 the results were KDM5B inh inactive.
For CCCCNC(=O)c1ccc2c(c1)ncn2-c1cc(OC)ccc1OC the results were KDM5B inh inactive.
Cc1cccc(Oc2nc(-c3ccncc3)nc3ccccc23)c1C was read as KDM5B inh inactive.
`O=C(N/N=C/c1cccs1)c1cccc(Cl)c1` gave KDM5B inh inactive.
`O=C(c1ccc(-c2ccccc2)cc1)N1C[C@@H]2C[C@H](C1)c1ccc(NS(=O)(=O)c3cccc(F)c3)c(=O)n1C2` gave KDM5B inh inactive.
Screening Oc1ccccc1CN1CCC[C@H]1c1nc(-c2ccc(N3CCOCC3)nc2)no1 returned KDM5B inh 35.5µM*.
For COc1ccc(C2C(C(C)=O)=C(C)Oc3ncn4nc(-c5cccnc5)nc4c32)cc1 (centres undefined) the results were KDM5B inh inactive.
For COc1cccc(CN2C[C@@H](CO)[C@H](c3ccncc3)C2)c1OC the results were KDM5B inh inactive.
Cc1[nH]c2ccccc2c1-c1csc(NC(=O)C2CCOCC2)n1 was read as KDM5B inh inactive.
`c1cc(Cn2ccc3c(N4CCOCC4)nc(-c4cncnc4)cc32)ccn1` gave KDM5B inh inactive.
Screening CC(C)Cc1cc(C(=O)N2CCN(c3ccccc3)CC2)no1 returned KDM5B inh inactive.
Screening Cc1nn(CC(=O)NCc2ccc(F)cc2F)c(=O)c2nc(-c3ccccc3)sc12 returned KDM5B inh 31.6µM*.
For Cc1ccc2[nH]cc(CCNC(=O)c3c(F)cccc3F)c2c1 the results were KDM5B inh inactive.
For COc1ccc(C2(C(=O)NC3CCc4n[nH]c(=O)n4CC3)CC2)cc1 (centres undefined) the results were KDM5B inh inactive.
For COCc1ccc2c(c1)c(OC(C)(C)C(=O)NCC[S+](C)(=O)[O-])nn2Cc1cccnc1 the results were KDM5B inh inactive.
For O=C(NC1CCCCC1)c1ccc2ccccc2n1 the results were KDM5B inh inactive.
COc1ccccc1-c1ccnc(N[C@H]2CO[C@H]3[C@@H]2OC[C@@H]3NC(=O)Nc2cccc(C(F)(F)F)c2)n1 was read as KDM5B inh inactive.
CCCCCCC(C)NCc1cccc2ccccc12 (centres undefined) was read as KDM5B inh inactive.
`COc1ccccc1NC(=O)Nc1c(NC2CCCC2)c2ccccc2oc1=O` gave KDM5B inh inactive.
Cc1nc2ncccn2c1C(=O)N1C[C@H]2C(=O)NC[C@@]2(C(=O)O)C1 was read as KDM5B inh 28.2µM*.
For COc1ccc(-c2ccc3nc(-c4cccc(Cl)c4)oc3c2)c(OC)c1OC the results were KDM5B inh 7.94µM*.
For COc1c(F)cc(CN2CCCC3(CCNC3)C2)cc1F (centres undefined) the results were KDM5B inh inactive.
`Cc1nn(-c2ccccc2)cc1C(=O)N1CCC(C(C)C(=O)NCc2ccc3c(c2)OCO3)CC1` (centres undefined) gave KDM5B inh inactive.
For CC(OC(=O)c1n[nH]c(=O)c2ccccc12)C(=O)c1ccc2c(c1)CCC2 (centres undefined) the results were KDM5B inh inactive.
For COCCOC1CCN(C(=O)Cc2ccccc2)CC1 the results were KDM5B inh inactive.
COc1ccc(C/C(C#N)=C\Nc2cccc(C(F)(F)F)c2)cc1 was read as KDM5B inh inactive.
`C#CCNC(=O)c1cc(-c2ccc(Cl)cc2Cl)c2cccn2n1` gave KDM5B inh inactive.
For Cc1ccc(C(=O)CC(c2ccc(Cl)cc2)S(=O)(=O)c2ccc(C)cc2)cc1 (centres undefined) the results were KDM5B inh inactive.
For CCOc1cccc(-c2nnc3n2N=C(c2ccc4c(c2)OCO4)CS3)c1 the results were KDM5B inh inactive.
`COCc1nc2nc(-c3ccccc3)c(Nc3ccc(F)cc3)cc2n1C` gave KDM5B inh 31.6µM*.
`COc1ccc(NC(=O)C2=NO[C@@H]3CN(CCc4ccccc4)C[C@H]23)cn1` gave KDM5B inh inactive.
`CNC(=O)c1ccn2cncc2c1` gave KDM5B inh inactive.
COc1ccc(-c2nc3c(c(=O)[nH]2)CCN(C(=O)COc2ccc(F)c(F)c2)C3)cc1 was read as KDM5B inh 22.4µM*.
Screening O=C(Cc1c(Cl)cccc1Cl)OCc1ccc(Cl)cc1Cl returned KDM5B inh inactive.
Cc1cc2ccccc2n1CC(=O)NCCN1CCCC1 was read as KDM5B inh inactive.
CC(C)CN(C)C(=O)c1cc(-c2cnn(C(C)C)c2)nc2cc(F)ccc12 was read as KDM5B inh 28.2µM*.
`Cn1cnc2c1c(=O)n(CCCSCc1ccccc1Br)c(=O)n2C` gave KDM5B inh inactive.
For COc1ccccc1CN1CC[C@H](c2nnc(Cc3c[nH]c4ccccc34)o2)C1 the results were KDM5B inh inactive.
`CCc1ccc(C2c3cccn3-c3c(c(C)nn3-c3ccccc3)CN2C(=O)NCC(=O)OC)cc1` (centres undefined) gave KDM5B inh inactive.
`CN(Cc1ccc(C(=O)NCC(F)(F)F)cc1)C(=O)c1ccccc1` gave KDM5B inh inactive.
For O=C(NCc1ccccc1)c1nc(Cc2c[nH]c3ccccc23)no1 the results were KDM5B inh inactive.
Screening COc1cccc(CNC(=O)c2ccc3oc(=O)n(Cc4ccccc4)c3c2)c1 returned KDM5B inh inactive.
Screening CCc1ccc(CNC(=O)C2COc3ccc(OC)cc3C2)cc1 (centres undefined) returned KDM5B inh inactive.
For CCCc1cc(C(=O)N[C@H]2COC[C@H]2Cc2cc(C)no2)cs1 the results were KDM5B inh inactive.
Screening O=C(NC1CCCN(c2cc(-c3ccc(F)cc3)[nH]n2)C1)c1c[nH]c2ccccc12 (centres undefined) returned KDM5B inh inactive.
For CN1CCC2(C1)CN(Cc1ccccc1)c1ccc(C(=O)NC3CCC(O)CC3)cc12 (centres undefined) the results were KDM5B inh 39.8µM*.
`O=C1NCCN2CC3(CCN(C(=O)c4ccco4)CC3)CC12` (centres undefined) gave KDM5B inh 28.2µM*.
Screening Cc1ccc(CNC(=O)CSc2nnc3ccc(-c4ccc5c(c4)OCO5)nn23)cc1 returned KDM5B inh inactive.
`COc1cccc(CN2CCCCCCNC(=O)CC2c2ccccc2)c1` (centres undefined) gave KDM5B inh inactive.
For CCCCN1CCN(C(=O)c2cc(-c3ccncc3)nc3ccccc23)CC1 the results were KDM5B inh inactive.
For CC(C)CC(=O)Nc1cc(C(C)(C)C)ccc1O the results were KDM5B inh inactive.
`Fc1ccc(-c2csc(-c3ccsc3)n2)cc1F` gave KDM5B inh inactive.
Screening O=C(Nc1cccc(Cl)c1)c1cc2c(=O)n3ccccc3nc2n1Cc1ccccc1 returned KDM5B inh inactive.
Cc1ccc(NC(=O)CC23CC4CC(CC(C4)C2)C3)cc1 was read as KDM5B inh inactive.
`Cn1cnc2cc(Nc3ccc(Cl)cc3F)cc(C(=O)NCc3cccnc3)c21` gave KDM5B inh 35.5µM*.

Assay outcomes as filed in PubChem.
